Results as given in PubChem BioAssay (NCATS).
Inconclusive results are not listed. Where a call stands in place of a potency, no number is given. Activity calls are given as the source filed them. The call rests on the fitted dose curve; in most records, active means well fitted inhibition curve with a large enough effect; inconclusive means small, poorly fitted or top-dose-only effect; inactive means flat fitted curve, though single readings scatter.

Key:
Assay in all cases: qHTS profiling for inhibitors of Plasmodium falciparum proliferation (AID 504749); further: nearly all actives have a fitted effect of over 60% in size
Settings in all cases: P. falciparum in erythrocytes, SYBR Green DNA, 72 h; series mostly up to 28.7 µM
CP192 = test system: CP192
Method in brief: (§1)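 P. falciparum-infected erythrocytes (0.3% parasitemia, 2.5% hematocrit) incubated with compound 72 h at 37 C, 5% CO2. Parasite DNA detected by SYBR Green after lysis, overnight at room temperature; normalised to 0.29 uM artemisinin and DMSO.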

7G8 = test system: 7G8
Method in brief: as §1

ATS189 = test system: ATS189
Method in brief: as §1

C2A = test system: C2A
Method in brief: as §1

CP185 = test system: CP185
Method in brief: as §1

CP191 = test system: CP191
Method in brief: as §1

CP201 = test system: CP201
Method in brief: as §1

CP215 = test system: CP215
Method in brief: as §1

CP217 = test system: CP217
Method in brief: as §1

CP237 = test system: CP237
Method in brief: as §1

CP238 = test system: CP238
Method in brief: as §1

CP247 = test system: CP247
Method in brief: as §1

CP250 = test system: CP250
Method in brief: as §1

CP252 = test system: CP252
Method in brief: as §1

CP256 = test system: CP256
Method in brief: as §1

AA1029 = test system: AA1029
Method in brief: as §1

AS120 = test system: AS120
Method in brief: as §1

ATS95 = test system: ATS95
Method in brief: as §1

CP194 = test system: CP194
Method in brief: as §1

CP211 = test system: CP211
Method in brief: as §1
Potency means the concentration at half of the fitted maximal effect.

SMILES: Fc1ccc(C(c2ccc(F)cc2)N2CCN(CC=Cc3ccccc3)CC2)cc1
- Potency (CP192): inactive

SMILES: CN1CCN2c3ncccc3Cc3ccccc3C2C1 (stereo unspecified)
- Potency (7G8): 11.2 µM (active)
- Potency (ATS189): inactive
- Potency (C2A): inactive
- outcome (CP185): inactive
- outcome (CP191): inactive
- Potency (CP201): inactive
- Potency (CP215): inactive
- Potency (CP217): inactive
- Potency (CP237): inactive
- Potency (CP238): inactive
- outcome (CP247): inactive
- Potency (CP250): inactive
- Potency (CP252): inactive
- outcome (CP256): inactive

SMILES: Clc1ccc(COC(Cn2ccnc2)c2ccc(Cl)cc2Cl)c(Cl)c1 (stereo unspecified)
- Potency (7G8): 0.708 µM (active)
- Potency (AA1029): 4.47 µM (active)
- Potency (AS120): 2 µM (active)
- Potency (ATS95): 3.98 µM (active)
- Potency (CP215): 5.73 µM (active)
- Potency (CP217): 3.16 µM (active)
- Potency (CP237): 3.55 µM (active)

SMILES: O=C1C(CCC(O)c2ccc(F)cc2)C(c2ccc(O)cc2)N1c1ccc(F)cc1 (stereo unspecified)
- Potency (7G8): inactive
- Potency (AA1029): inactive
- Potency (AS120): inactive
- Potency (ATS189): inactive
- Potency (ATS95): inactive
- Potency (C2A): inactive
- outcome (CP185): inactive
- outcome (CP191): inactive
- Potency (CP192): inactive
- Potency (CP194): inactive
- Potency (CP201): inactive
- Potency (CP211): inactive
- Potency (CP215): inactive
- Potency (CP217): inactive
- Potency (CP237): inactive
- Potency (CP238): inactive
- outcome (CP247): inactive
- Potency (CP250): inactive
- Potency (CP252): inactive
- outcome (CP256): inactive

SMILES: Cc1cc2nc3c(=O)[nH]c(=O)nc-3n(CC(O)C(O)C(O)CO)c2cc1C (stereo unspecified)
- Potency (AA1029): inactive
- Potency (AS120): inactive
- Potency (ATS189): inactive
- Potency (ATS95): inactive
- Potency (C2A): inactive
- outcome (CP185): inactive
- Potency (CP192): inactive
- Potency (CP194): inactive
- Potency (CP201): inactive
- Potency (CP211): inactive
- Potency (CP215): inactive
- Potency (CP217): inactive
- Potency (CP237): inactive
- Potency (CP238): inactive
- Potency (CP250): inactive
- Potency (CP252): inactive
- outcome (CP256): inactive

SMILES: O=C(O)c1nc(=O)[nH]c(=O)[nH]1
- Potency (7G8): inactive
- Potency (AA1029): inactive
- Potency (AS120): inactive
- Potency (ATS189): inactive
- Potency (ATS95): inactive
- Potency (C2A): inactive
- outcome (CP185): inactive
- outcome (CP191): inactive
- Potency (CP192): inactive
- Potency (CP194): inactive
- Potency (CP201): inactive
- Potency (CP211): inactive
- Potency (CP217): inactive
- Potency (CP237): inactive
- Potency (CP238): inactive
- outcome (CP247): inactive
- Potency (CP250): inactive
- Potency (CP252): inactive
- outcome (CP256): inactive

SMILES: N#CC(c1ccc(Cl)cc1)c1c(Cl)cc(-n2ncc(=O)[nH]c2=O)cc1Cl (stereo unspecified)
- Potency (AA1029): inactive
- Potency (AS120): inactive
- Potency (ATS189): inactive
- Potency (ATS95): inactive
- Potency (C2A): inactive
- outcome (CP185): inactive
- outcome (CP191): inactive
- Potency (CP192): inactive
- Potency (CP194): inactive
- Potency (CP201): inactive
- Potency (CP211): inactive
- Potency (CP215): inactive
- Potency (CP217): inactive
- Potency (CP237): inactive
- Potency (CP238): inactive
- outcome (CP247): inactive
- Potency (CP250): inactive
- Potency (CP252): inactive
- outcome (CP256): inactive

SMILES: CN1CC(=O)N2C(Cc3c([nH]c4ccccc34)[C@H]2c2ccc3c(c2)OCO3)C1=O (stereo partly specified)
- Potency (7G8): 10 µM (active)
- Potency (AA1029): inactive
- Potency (AS120): inactive
- Potency (ATS189): inactive
- Potency (ATS95): inactive
- Potency (C2A): inactive
- outcome (CP185): inactive
- outcome (CP191): inactive
- Potency (CP192): inactive
- Potency (CP194): inactive
- Potency (CP201): inactive
- Potency (CP211): inactive
- Potency (CP215): inactive
- Potency (CP217): inactive
- Potency (CP237): inactive
- Potency (CP238): inactive
- outcome (CP247): inactive
- Potency (CP250): inactive
- Potency (CP252): inactive
- outcome (CP256): inactive

SMILES: COc1ccnc(CS(=O)c2nc3ccc(OC(F)F)cc3[nH]2)c1OC (stereo unspecified)
- Potency (7G8): inactive
- Potency (AA1029): inactive
- Potency (AS120): inactive
- Potency (ATS189): inactive
- Potency (ATS95): inactive
- Potency (C2A): inactive
- outcome (CP185): inactive
- outcome (CP191): inactive
- Potency (CP192): inactive
- Potency (CP194): inactive
- Potency (CP201): inactive
- Potency (CP211): inactive
- Potency (CP215): inactive
- Potency (CP217): inactive
- Potency (CP237): inactive
- Potency (CP238): inactive
- outcome (CP247): inactive
- Potency (CP250): inactive
- Potency (CP252): inactive
- outcome (CP256): inactive

SMILES: NS(=O)(=O)c1cc(Cl)c(Cl)c(S(N)(=O)=O)c1
- Potency (AA1029): inactive
- Potency (AS120): inactive
- Potency (ATS189): inactive
- Potency (ATS95): inactive
- Potency (C2A): inactive
- outcome (CP185): inactive
- outcome (CP191): inactive
- Potency (CP192): inactive
- Potency (CP194): inactive
- Potency (CP201): inactive
- Potency (CP211): inactive
- Potency (CP215): inactive
- Potency (CP217): inactive
- Potency (CP237): inactive
- Potency (CP238): inactive
- outcome (CP247): inactive
- Potency (CP250): inactive
- Potency (CP252): inactive
- outcome (CP256): inactive

SMILES: CC(C)CN(C[C@@H](O)[C@H](Cc1ccccc1)NC(=O)O[C@H]1CO[C@H]2OCC[C@H]21)S(=O)(=O)c1ccc(N)cc1
- Potency (7G8): 12.6 µM (active)
- Potency (AA1029): inactive
- Potency (AS120): inactive
- Potency (ATS189): inactive
- Potency (ATS95): inactive
- Potency (C2A): inactive
- outcome (CP185): inactive
- outcome (CP191): inactive
- Potency (CP192): inactive
- Potency (CP194): inactive
- Potency (CP201): inactive
- Potency (CP211): inactive
- Potency (CP215): inactive
- Potency (CP217): inactive
- Potency (CP237): inactive
- Potency (CP238): inactive
- outcome (CP247): inactive
- Potency (CP250): inactive
- Potency (CP252): inactive
- outcome (CP256): inactive

SMILES: C=C1c2cccc(O)c2C(O)=C2C(=O)[C@@]3(O)C(O)=C(C(N)=O)C(=O)[C@@H](N(C)C)[C@@H]3[C@@H](O)[C@H]12
- Potency (AA1029): inactive
- Potency (AS120): inactive
- Potency (ATS189): inactive
- Potency (ATS95): inactive
- Potency (C2A): inactive
- outcome (CP185): inactive
- outcome (CP191): inactive
- Potency (CP192): inactive
- Potency (CP194): inactive
- Potency (CP201): inactive
- Potency (CP211): inactive
- Potency (CP215): inactive
- Potency (CP217): inactive
- Potency (CP238): inactive
- outcome (CP247): inactive
- Potency (CP250): inactive
- Potency (CP252): inactive
- outcome (CP256): inactive

SMILES: COc1cc2c(cc1OC)CC(=O)N(CCCN(C)C[C@H]1Cc3cc(OC)c(OC)cc31)CC2
- Potency (7G8): 11.2 µM (active)
- Potency (AA1029): inactive
- Potency (AS120): inactive
- Potency (ATS189): inactive
- Potency (ATS95): inactive
- Potency (C2A): inactive
- outcome (CP185): inactive
- outcome (CP191): inactive
- Potency (CP192): inactive
- Potency (CP194): inactive
- Potency (CP201): inactive
- Potency (CP211): inactive
- Potency (CP215): inactive
- Potency (CP217): inactive
- Potency (CP238): inactive
- outcome (CP247): inactive
- Potency (CP250): inactive
- Potency (CP252): inactive
- outcome (CP256): inactive

SMILES: N#Cc1c(N(CC(=O)O)CC(=O)O)sc(C(=O)O)c1CC(=O)O
- Potency (7G8): inactive
- Potency (AA1029): inactive
- Potency (AS120): inactive
- Potency (ATS189): inactive
- Potency (ATS95): inactive
- Potency (C2A): inactive
- outcome (CP185): inactive
- outcome (CP191): inactive
- Potency (CP192): inactive
- Potency (CP194): inactive
- Potency (CP201): inactive
- Potency (CP211): inactive
- Potency (CP215): inactive
- Potency (CP217): inactive
- Potency (CP237): inactive
- Potency (CP238): inactive
- outcome (CP247): inactive
- Potency (CP250): inactive
- Potency (CP252): inactive
- outcome (CP256): inactive

SMILES: COc1c(C)c2c(c(O)c1CC=C(C)CCC(=O)OCCN1CCOCC1)C(=O)OC2
- Potency (7G8): 4.47 µM (active)
- Potency (AA1029): 10 µM (active)
- Potency (AS120): 7.94 µM (active)
- Potency (ATS189): 7.94 µM (active)
- Potency (ATS95): 7.94 µM (active)
- Potency (C2A): 11.2 µM (active)
- Potency (CP192): 8.49 µM (active)
- Potency (CP194): 6.75 µM (active)
- Potency (CP201): 13.5 µM (active)
- Potency (CP211): 6.01 µM (active)
- Potency (CP215): 6.01 µM (active)
- Potency (CP217): 7.94 µM (active)
- Potency (CP237): 8.91 µM (active)
- Potency (CP238): 7.94 µM (active)
- Potency (CP250): 7.94 µM (active)
- Potency (CP252): 8.91 µM (active)

SMILES: CS(=O)(=O)c1ccc(C2=C(c3ccccc3)C(=O)OC2)cc1
- Potency (7G8): inactive
- Potency (AA1029): inactive
- Potency (ATS189): inactive
- Potency (ATS95): inactive
- Potency (C2A): inactive
- outcome (CP185): inactive
- outcome (CP191): inactive
- Potency (CP194): inactive
- Potency (CP201): inactive
- Potency (CP211): inactive
- Potency (CP217): inactive
- Potency (CP237): inactive
- Potency (CP238): inactive
- outcome (CP247): inactive
- Potency (CP250): inactive
- Potency (CP252): inactive
- outcome (CP256): inactive
